# Screens (PubChem)
# Most compounds without a hit are left out; they make up all but 1.1% or so of the library.
# gsp antag – gsp mutant antagonism. AID 624288. 0.4% of 340,000 active. gsp-mutant cells, cAMP HTRF, 30 min. Potency, µM (doses to about 76.9 µM), for the others: at the highest dose activity change, negative = inhibition, actives largely listed as inhibitors; calls by dose curve; cell line not stated here;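 also: intracellular cAMP measured with PDE inhibitor Ro 20-1724 present during compound exposure; potency is read from the fitted curve at half-maximal effect; % is scaled to controls: 0 for no effect and ±100 for the full control effect; nearly all actives have a fitted effect of over 65% in size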
#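 G418-selected cells were plated in DMEM/10% FBS for 16-24 h at 37C, then treated with compounds plus the PDE inhibitor […] (300 uM solution added) for 30 min at 37C. Intracellular cAMP was measured by HTRF after 30 min lysis at room temperature.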
# a7 integrin act – activators of alpha7 integrin expression for muscular dystrophy | alpha7betagal myoblasts, beta-gal FDG fluorescence, 48 h | Potency, µM (top dose mostly 38.3 µM), inactives show top-dose activation, usual class: activators | 0.064% of 350,000 active | AID 624291;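 also: potency is read from the fitted curve at half-maximal effect; 100% = response of the positive control SU9516; nearly all actives have a fitted effect of over 60% in size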
#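 alpha7betagal+/- myoblasts (passage 13, 250/well) treated 48 h at 37C with compounds at 1:260 dilution of DMSO stock. Lysed, then beta-galactosidase activity read as FDG fluorescence (ex 480/em 540) after 30 min, with pre-read for autofluorescence.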
# RXFP1 agonist – RXFP1 (human) receptor agonism; HEK293T-RXFP1 cAMP TR-FRET, 30 min; response scale: percent of porcine relaxin response, buffer zero; 0.3% of 370,000 active; Potency, µM (doses to about 57.5 µM), for the others: top-dose activation, actives largely listed as activators; Q9HBX9; also: potency is read from the fitted curve at half-maximal effect; % is scaled to controls: 0 for no effect and ±100 for the full control effect; nearly all actives have a fitted effect of over 60% in size
# Target sequence (Q9HBX9 whole entry, looked up): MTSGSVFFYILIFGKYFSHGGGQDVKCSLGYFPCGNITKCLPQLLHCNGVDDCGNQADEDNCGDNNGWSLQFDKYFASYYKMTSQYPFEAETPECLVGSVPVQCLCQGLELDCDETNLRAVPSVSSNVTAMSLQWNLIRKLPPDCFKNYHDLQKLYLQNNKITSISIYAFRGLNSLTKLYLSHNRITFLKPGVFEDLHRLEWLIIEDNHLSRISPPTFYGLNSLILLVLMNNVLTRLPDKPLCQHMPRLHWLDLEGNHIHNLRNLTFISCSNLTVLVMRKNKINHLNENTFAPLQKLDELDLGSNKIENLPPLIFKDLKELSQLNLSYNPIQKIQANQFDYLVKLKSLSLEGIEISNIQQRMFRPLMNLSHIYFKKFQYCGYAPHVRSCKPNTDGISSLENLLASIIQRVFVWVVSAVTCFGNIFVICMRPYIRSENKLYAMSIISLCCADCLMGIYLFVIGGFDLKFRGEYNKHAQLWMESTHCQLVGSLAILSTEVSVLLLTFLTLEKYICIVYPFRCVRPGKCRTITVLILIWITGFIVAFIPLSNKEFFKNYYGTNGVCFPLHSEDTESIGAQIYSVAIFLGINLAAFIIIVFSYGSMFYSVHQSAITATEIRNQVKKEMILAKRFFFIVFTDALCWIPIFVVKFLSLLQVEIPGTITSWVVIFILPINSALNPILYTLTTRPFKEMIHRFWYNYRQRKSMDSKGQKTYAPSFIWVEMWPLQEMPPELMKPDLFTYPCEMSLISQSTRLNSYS
#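 HEK293T cells stably expressing RXFP1 were pretreated with the PDE4 inhibitor Ro 20174, exposed to compounds for 30 min at 37C, lysed, and cAMP was read by TR-FRET. Data normalized to buffer (basal) and 29 nM porcine relaxin (100%).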
# S-ASM inh – blocks human secretory acid sphingomyelinase; placental ASM, HMU-PC fluorogenic substrate, 60 min; Potency, µM (titrated, usually from 57.5 µM), for inactives: at the top dose activity change, negative = inhibition, hits mostly inhibitors; 0.006% of 340,000 active; also: potency is read from the fitted curve at half-maximal effect
#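 Human placenta-derived ASM preincubated with compound 10 min at room temperature, then reacted with 9 uM (final) fluorogenic HMU-PC substrate for 60 min at 37 C. Stop solution raises pH to 10; fluorescence read at Ex 386/Em 447 nm.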
# gsp ag – gsp mutant agonism; gsp mutant cells, cAMP HTRF, 30 min; Potency, µM (doses to about 76.9 µM), for inactives: top-dose activation (cAMP increase), most hits filed as activators; 0.13% of 340,000 active; active = well fitted activation curve with a large enough effect; inconclusive = small, poorly fitted or top-dose-only effect, or another doubt; inactive = no such curve, though single readings can be large or run the other way; cell line not stated here;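 also: phosphodiesterase inhibitor Ro 20-1724 added with compounds to block cAMP breakdown; potency is read from the fitted curve at half-maximal effect; nearly all actives have a fitted effect of over 60% in size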
#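 Cells stably selected in G418 were plated at 2000/well, grown 16-24 hr, then given compounds in DMSO with the PDE inhibitor […] (300 uM solution added) for 30 min at 37C; cAMP was read by HTRF.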
# RXFP1 antag – antagonists of human relaxin receptor RXFP1 | AID 1259400 | 0.59% of 350,000 active | HEK293-RXFP1, relaxin-stimulated cAMP HTRF, 30 min; active compounds read low | Q9HBX9 | activity change, negative = inhibition, % at 57.5 µM;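 active = activity change of -60% or lower, but not beyond a set lower limit; inconclusive = change between -60% and -40%, or beyond the set limit; inactive = change above -40%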; also: % is scaled to controls: 0 for no effect and ±100 for the full control effect
# * = called active by the depositor; ? = inconclusive; nt = not tested or not shown; [ ] = another dose, or the depositor's remark. Unless noted, calls follow the shape of the dose curve; as a rule, active = well fitted curve in the direction sought with a large enough effect; inconclusive = small, poorly fitted or top-dose-only effect, or another doubt; inactive = no such curve, though single readings can be large; an effect the other way counts as inactive or inconclusive.
SMILES,gsp antag,a7 integrin act,RXFP1 agonist,S-ASM inh,gsp ag,RXFP1 antag
C=CCNC(=S)NC(=O)c1ccc(C)c(Br)c1,-22%,26%,2%,-4%,12%,-4
Cc1cccc(C)c1NC(=O)CN(C)C(=O)C1CCN(c2ncnc3sc(C)c(C)c23)CC1,-20%,-7%,5%,0%,?,-16
CSCC[C@@H](C(=O)NCCCCCCCCCCC(=O)N1CCN(C(=O)OC(C)(C)C)CC1)n1cc(CCO)nn1,32µM*,-25%,1%,5%,-23%,nt
CCOC(=O)Cc1csc(NC(=S)NC(=O)c2cc(OC)c(OC)c(OC)c2)n1,-9%,3.5µM*,1%,-7%,10%,0
C[C@@H]1CN(CCCn2c3ccccc3c3ccccc32)C[C@H](C)N1,nt,nt,3%,nt,nt,-97*
N#Cc1ccc(OCC(O)CS(=O)(=O)c2ccccc2)cc1 (centres undefined),5%,10µM*,3%,2%,21%[15.4 µM],-1
O=[N+]([O-])c1cc(Cc2ccccc2)cc(C=Nc2ccc(N3CCOCC3)cc2)c1O,-26%,-13%,-1%,-10%,1%,-75*
Cc1ccc(Cn2cc(S(=O)(=O)c3cccc(C)c3)c(=O)c3cc(F)c(N4CCOCC4)cc32)cc1,nt,nt,5%,nt,nt,-16
S=c1[nH]nc(Cn2cnc3ccccc32)n1-c1ccccc1,-19%,8.9µM*,2%,0%,16%[15.4 µM],2
COC(=O)c1c(C)[nH]c(C(=O)C(C)OC(=O)C2CC(=O)N(c3ccc(C)cc3)C2)c1C (centres undefined),40µM*,3%,0%,-8%,28%,-11
Cc1ccn2cc(-c3cccc([N+](=O)[O-])c3)nc2c1,10%,?,3%,5%,-3%[15.4 µM],10
CC(Sc1ncnc2sc(-c3ccccc3)cc12)C(=O)NCC1CCCO1 (centres undefined),-15%,0%,2%,nt,5%,-98*
N#C/C(=N\Nc1ccccc1Cl)C(=O)c1ccccc1,?,31%,0%,-5%,-25%,-4
N/C(=N\OC(=O)COc1ccc2ccccc2c1Br)c1ccccn1,11%,-3%,16µM*,-10%,?,5
COCCNCCCOc1ccc(C)cc1Br,35µM*,-30%,-2%,-7%,-75%,-9
CCOC(=O)N1CCc2c(sc(NCc3ccc(N(C)C)cc3)c2C(=O)Nc2ccccc2OCC)C1,nt,nt,6%,nt,nt,-6
COc1ccc(N2CCN(C(=O)c3cc4c(-c5ccccc5F)nn(C)c4s3)CC2)cc1,nt,nt,-1%,nt,nt,-1
CN(CC(=O)Nc1cccc(F)c1)C(=O)c1ccc(-c2ccc(Cl)cc2)o1,-23%,11µM*,-1%,-28%,?,0
Cc1ccc(NC(=O)CSc2nc(-c3ccco3)nc3cc(=O)[nH]n23)cc1C,nt,nt,2%,nt,nt,-15
CCOc1ccc(C(=O)NCC(=O)NCCSc2ccc(Br)cc2)cc1OCC,-25%,-31%,nt,-3%,0%,-5
CCC(Oc1ccc(F)cc1)C(=O)Nc1nc(-c2ccc(F)cc2)ns1 (centres undefined),nt,nt,1%,nt,nt,-87*
Cc1ccc2nc(C)c(C(=O)N/N=C/c3ccc(C(=O)O)cc3)cc2c1,0%,1%,-2%,5%,1%,-62*
OC(CNCc1ccc(-c2ccccc2)cc1)c1ccccc1 (centres undefined),14%,0%,2%,-3%,3%[15.4 µM],-61*
COC(=O)C1=C(C)OC(N)=C(C#N)C1c1ccc(OC)c(CSc2ccccn2)c1 (centres undefined),50µM*,-16%,2%,4%,8%,2
CCC/C=N/Nc1nc2ccccc2s1,?,1%,0%,-1%,3%[15.4 µM],-91*
SMILES,gsp antag,a7 integrin act,RXFP1 agonist,S-ASM inh,gsp ag,RXFP1 antag
Cc1ccc(S(=O)(=O)c2nnn3c2nc(N2CCOCC2)c2ccccc23)c(C)c1,-6%,28%,5%,-15%,6%,18
COc1ccc(-n2nc(C(=O)NCC(=O)NCCCN3CCOCC3)c3ccccc3c2=O)cc1,15%,35%,16µM*,1%,?,32
COc1ccccc1OCCCc1c(C)n[nH]c1C,-1%,3%,0%,-2%,0%,-1
Cc1ccc(NC(=O)COc2ncnc3sccc23)cc1S(=O)(=O)N(C)C,-3%,-54%,4%,2%,23%,-4
N#C/C(=N\Nc1cccc(Cl)c1)C(=O)c1ccccc1,16µM*,14%,2%,-10%,0%,2
CC1CCCCC12NC(=O)N(CC(=O)NCc1ccccc1Cl)C2=O (centres undefined),8%,-4%,nt,2%,11%[15.4 µM],-12
COCCCOc1cc(C[C@@H](C[C@H](N)[C@@H](O)C[C@H](C(=O)NCC(C)(C)C(N)=O)C(C)C)C(C)C)ccc1OC,nt,nt,nt,nt,nt,13
COc1ccc2[nH]c3c(=O)n(Cc4ccc(C(=O)NCC5CCCO5)cc4)c(=S)[nH]c3c2c1 (centres undefined),-6%,2%,8%,3%,2%,-89*
CCc1ccc(C(O)(C(C)C)C(CN2CCOCC2)c2ccccc2)cc1 (centres undefined),-9%,24%,-1%,0%,0%,-78*
COc1ccccc1CCC(=O)NC1CCCN(c2ccc(C(F)(F)F)cn2)C1 (centres undefined),-8%,-20%,0%,-2%,32%,-99*
O=C(Nc1cccc(Cl)c1)Nc1cc(S(=O)(=O)N2CCCCC2)ccc1Cl,25µM*,-64%,0%,-12%,13%,-16
Cc1cccn2c(=O)c(C(=O)NCCc3ccc(S(N)(=O)=O)cc3)c(O)nc12,nt,nt,4%,nt,nt,-16
CCCCn1c(SCC(=O)c2ccc(OC)c(OC)c2)nc2cc(S(N)(=O)=O)ccc21,9%,11%,3%,-10%,-26%,-75*
Cc1c(C(=O)N2CCCCC2C)sc2ncnc(N3CCc4ccccc4C3)c12 (centres undefined),11µM*,-1%,1%,-4%,6%[15.4 µM],?
CC(C)=CCc1c(O)cc2oc3c(CC=C(C)C)c(O)c(O)c(CC=C(C)C)c3c(=O)c2c1O,32µM*,-46%,-1%,-10%,?,-14
CC(=O)c1[nH]c(C)c(C(=O)NCc2ccc(Cl)cc2)c1C,nt,nt,-2%,nt,nt,12
O=c1nc2ccccn2c2ccc(S(=O)(=O)N3CCCCC3)cc12,18%,-13%,20µM*,370%,35%[15.4 µM],23
COc1ccccc1CN(C)C(=O)c1cccc(S(=O)(=O)N2CCCc3ccccc32)c1,35µM*,-10%,1%,-1%,-14%,5
COc1ccc(CN2CCC(CO)(CCOc3ccccc3)CC2)c(OC)c1C,1%,10%,-1%,-2%,13%[15.4 µM],-22
CCOC(=O)N1CCC(NC(=O)c2c(C)nn(-c3ccc(C)cc3)c2-n2cccc2)CC1,nt,nt,1%,nt,nt,nt
